Screens deposited in PubChem by Sanford-Burnham Center for Chemical Genomics.
APOBEC3G inh: blocks human APOBEC3G single-stranded DNA deamination | Q9HC16 | recombinant A3G, ssDNA deamination FAM/TAMRA fluorescence | inhibition, % at 20 µM | 0.28% of 330,000 active | AID 493012;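 active = inhibition of at least 40% at 20 µM, with no more than 30% in the related APOBEC3A deaminase screen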;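 also: plate controls were DMSO wells with A3G for no effect and wells lacking A3G enzyme for full effect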
Target sequence (Q9HC16 whole entry, looked up): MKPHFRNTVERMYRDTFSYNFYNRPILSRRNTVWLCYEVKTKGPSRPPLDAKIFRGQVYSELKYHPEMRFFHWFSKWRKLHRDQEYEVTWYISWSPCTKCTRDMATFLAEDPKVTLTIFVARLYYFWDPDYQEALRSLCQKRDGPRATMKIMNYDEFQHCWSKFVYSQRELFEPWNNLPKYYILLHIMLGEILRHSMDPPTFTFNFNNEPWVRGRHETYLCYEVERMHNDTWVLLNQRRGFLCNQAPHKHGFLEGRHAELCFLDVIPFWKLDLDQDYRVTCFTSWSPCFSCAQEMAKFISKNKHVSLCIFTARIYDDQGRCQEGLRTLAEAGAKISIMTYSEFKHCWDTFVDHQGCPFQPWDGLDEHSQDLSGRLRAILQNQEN
Neddylation inh: inhibitors of human cullin neddylation; AID 651699; inhibition, % at 25 µM; TR-FRET cullin neddylation, biochemical; 0.58% of 360,000 active; in the data active = inhibition above about 36%
PfG6PD inh: PfG6PD (Plasmodium falciparum) enzyme inhibition. AID 504690. inhibition, % at 20 µM. PfGluPho enzyme, NADPH resazurin-diaphorase fluorescence. 0.78% of 350,000 active;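 active = inhibition reaching at least a set limit at 20 µM in the primary screen, cut at about 59% in these data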;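 also: 0% = DMSO wells with substrate and 100% = DMSO wells lacking glucose-6-phosphate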
NPR1 activator: GC-A (human) enzyme activation. P16066. HEK293 GC-A cells, cGMP TR-FRET, EC30 ANP; 0% at EC30 ANP, 100% saturating ANP. activation, % at 10 µM. 0.14% of 370,000 active. AID 1671463; in the data active = activation above about 40%
APOBEC3A inh: human APOBEC3A DNA deaminase inhibition; P31941; recombinant A3A, FAM/TAMRA ssDNA deamination fluorescence; inhibition, % at 20 µM; 0.41% of 330,000 active;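 active = at least 40% inhibition at 20 µM here, with at most 30% in a related deaminase screen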;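 also: plate controls were A3A with DMSO for no effect and wells lacking A3A enzyme for full effect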
NPR2 activator: GC-B (human) receptor activation; P20594; HEK293-GC-B cells, CNP EC30, cGMP TR-FRET; 0% at EC30 CNP, 100% saturating CNP; activation, % at 10 µM; 0.11% of 370,000 active;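 active = activation at 10 µM reaching about 35% in either raw or pattern-adjusted values, limit read from the data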
Neddyl conf: cullin neddylation inhibition, confirmation; TR-FRET cullin neddylation biochemical assay; calls only at 25 µM; 13% of 1,800 active; shares compounds with Neddylation inh; in the data active = inhibition above about 40%;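 also: neddylation substrate is the cullin 1 ring ligase complex with SKP2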
An asterisk follows results filed as active; i = inactive; . = not tested or not shown; + = active, no number. In the library only some 2% were active in any assay of this set; here they are far more common.

SMILES | APOBEC3G inh | Neddylation inh | PfG6PD inh | NPR1 activator | APOBEC3A inh | NPR2 activator | Neddyl conf
COc1ccc2cc3cc(C(=O)NCCN4CCc5ccccc5C4)sc3nc2c1 | -2 | 50* | -6 | 3 | 0 | 1 | i
O=C(N/N=C/c1sc(N2CCOCC2)nc1-c1ccccc1)c1ccccc1Cl | -7 | . | -14 | 1 | 1 | -3 | .
O=S(=O)(c1ccc2c(c1)C(=NO)c1cc(S(=O)(=O)N3CCCCC3)ccc1-2)N1CCCCC1 | 1 | . | -3 | -6 | 0 | -4 | .
N#CC1=C(N)Nc2nc3ccccc3n2C1c1ccc(Cl)cc1 (stereo unspecified) | -11 | 43* | -1 | 3 | -1 | 2 | i
CN=Cc1c(NC)nc2c(C)cccn2c1=O | -10 | 43* | -11 | 11 | -6 | 3 | +
C=CC(=O)NC1CCCCN(C(C)C)C1=O (stereo unspecified) | . | . | . | 1 | . | 5 | .
COC(=O)c1nc(N)sc1-c1ccc(Cl)cc1 | -6 | . | 5 | 3 | 0 | 9 | .
Cc1nc2ccccc2c(=O)n1CCCN1CCOCC1 | -1 | 43* | 4 | 1 | 2 | 3 | i
Cc1nn2c(C)nc3sc4c(c3c2nc1=O)CC(C)(C)OC4 | -3 | 43* | -1 | 10 | -5 | 4 | i
Cc1ccc(-n2nnnc2-c2cccs2)cc1[N+](=O)[O-] | -3 | 51* | -19 | -4 | 1 | -7 | i
CS(=O)(=O)N1CCC[C@]2(CC[C@H](CCC#N)O2)C1 | . | . | . | -1 | . | -2 | .
CNC(=O)c1c(NC(=O)c2ccco2)sc2c1CCCC2 | 4 | 45* | 11 | -1 | 1 | -3 | .
S=C(c1ccc(-c2cccc(Cl)c2)o1)N1CCCCC1 | -6 | -4 | 2 | 7 | -10 | 11 | .
CS(=O)(=O)Nc1ccccc1C(=O)NCCSCc1ccccc1 | -3 | . | 1 | 1 | -2 | 2 | .
COC(=O)c1sc2nc3c(cc2c1N)COC(C)(C)C3 | -4 | 52* | 3 | 16 | -5 | 12 | +
CC(=O)N1CCc2cc(S(=O)(=O)NC3CCN(C(=O)OCc4ccccc4)CC3)ccc21 | . | . | . | 4 | . | -9 | .
Cc1nc2sc3c(NCc4ccco4)ncnc3c2c2c1COC(C)(C)C2 | 0 | 9 | 62* | 20 | -2 | 3 | .
NCCCCc1ccc2ccc3cccc4ccc1c2c34 | 2 | 52* | 9 | 8 | 4 | -9 | i
COc1ccc(N=Cc2ccccc2O)cc1 | . | 1 | 7 | 4 | . | 1 | .
Cc1ccc(-c2nnnn2-c2ccc(C)cc2)cc1 | -2 | -12 | 19 | 1 | 0 | -4 | .
COc1cccc(N2CCN(c3ncnc4c3[nH]c3ccccc34)CC2C)c1 (stereo unspecified) | -5 | . | . | -2 | -17 | -2 | .
COc1ccc(C(C(=O)N(C)C2CCCC2)N(Cc2ccc(F)cc2)C(=O)c2cc(C)[nH]n2)cc1OC (stereo unspecified) | . | . | . | -1 | . | -12 | .
Cc1nc2c(C(=O)N3CCN(c4ccccn4)CC3)cnn2c(C)c1Cc1cccc(Cl)c1 | -1 | 45* | 7 | -3 | 1 | 0 | i
COC(=O)C1CN(Cc2cn(CCC3OCCO3)nn2)CCS(=O)(=O)N1Cc1ccc(Cl)cc1 (stereo unspecified) | . | . | . | -1 | . | 1 | .
Clc1ccc(-c2ccc(-c3nn4c(-c5ccco5)nnc4s3)o2)cc1 | 2 | 42* | 3 | 3 | 16 | -6 | i
CC(=O)Nc1sc2c(c1-c1nc3ccccc3s1)CCCNC2 | . | . | . | 30 | . | 34* | .
Cc1cc(C)cc(N(C(=O)c2snc(C(N)=O)c2N)C(C(=O)NCC2CCCO2)c2cccs2)c1 (stereo unspecified) | -7 | 43* | 25 | -34 | -3 | -12 | i
COc1ccc(NC(=O)c2c[nH]c(=O)n(-c3ccc(C)c(C)c3)c2=O)c(OC)c1 | . | 64* | -13 | -2 | . | 8 | i
